Laboratory results published in PubChem BioAssay AID1159580 (chemical genetic matrix, 2015).
Several values for one entry are separate records, joined by “and”; a condition that tells them apart may be missing. Equal entries are not always repeated. Among all 5,500 compounds or so, about 2,000 (36%) were called active. About 18% were inconclusive and are not listed. Cut-off read from the data, not from the text of the source: active = normalized growth mostly below about 0.91 (no sharp cut-off); inconclusive = no clear call, values can overlap the other calls; inactive = mostly above about 0.92. The list shows a part of the results.

Experiment: chemical genetic growth profiling, strain panel (AID 1159580);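 note: tested at 20 µM; growth read once vehicle control cultures reached saturation at 30 °C; 1 = growth at the plate median or of vehicle wells; lower values mean less growth of the strain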
Details: S. cerevisiae deletion strains, growth OD

Measured: normalized growth

O=C(c1ccccc1)c1ccc2n1CCC2C(=O)O (stereo not drawn)
inactive: locus YAL013W, strain DEP1, active compounds read low 0.993 | locus YAL021C, strain ccr4, active compounds read low 0.98 | locus YAL026C, strain drs2, active compounds read low 0.983 | locus YAL030W, strain snc1, active compounds read low 0.978 | locus YAL040C, strain CLN3, active compounds read low 1.01 | locus YBL061C, strain skt5, active compounds read low 1.01 | locus YBR009C, strain hhf1, active compounds read low 0.991 | locus YBR021W, strain FUR4, active compounds read low 0.988 | locus YBR023C, strain chs3, active compounds read low 1.01 | locus YBR171W, strain sec66, active compounds read low 0.994 | locus YBR229C, strain ROT2, active compounds read low 1.01 | locus YBR231C, strain swc5, active compounds read low 1.01 | locus YBR279W, strain paf1, active compounds read low 1.01 | locus YCL011C, strain gbp2, active compounds read low 0.974 | locus YCL016C, strain dcc1, active compounds read low 0.995 | locus YCL029C, strain bik1, active compounds read low 0.956 | locus YCL061C, strain MRC1 (second series), active compounds read low 1.02 | locus YCL069W, strain vba3, active compounds read low 0.979 | locus YCR088W, strain abp1, active compounds read low 1.01 | locus YDL005C, strain med2, active compounds read low 0.967 | locus YDL035C, strain GPR1, active compounds read low 0.987 | locus YDL040C, strain nat1, active compounds read low 0.997 | locus YDL074C, strain BRE1, active compounds read low 1.05 | locus YDL101C, strain DUN1, active compounds read low 1 | locus YDL134C, strain PPH21, active compounds read low 0.988 | locus YDL185W, strain tfp1, active compounds read low 0.958 | locus YDL192W, strain arf1, active compounds read low 0.968 | locus YDR001C, strain nth1, active compounds read low 0.968 | locus YDR069C, strain doa4, active compounds read low 1.01 | locus YDR101C, strain arx1, active compounds read low 1.01 | locus YDR137W, strain rgp1, active compounds read low 0.945 | locus YDR150W, strain NUM1, active compounds read low 0.994 and 1.01 | locus YDR159W, strain sac3, active compounds read low 0.955 | locus YDR162C, strain NBP2, active compounds read low 0.982 | locus YDR195W, strain ref2 0.975 | locus YDR297W, strain sur2, active compounds read low 0.991 | locus YDR318W, strain mcm21, active compounds read low 0.969 | locus YDR334W, strain swr1, active compounds read low 0.976 | locus YDR335W, strain msn5, active compounds read low 0.988 | locus YDR363W, strain ESC2, active compounds read low 1.02 | locus YDR388W, active compounds read low 0.981 | locus YDR392W, strain spt3, active compounds read low 0.935 | locus YDR502C, strain sam2, active compounds read low 0.987 | locus YEL003W, strain gim4, active compounds read low 0.997 | locus YEL037C, strain rad23, active compounds read low 0.984 | locus YEL061C, strain CIN8 (second series), active compounds read low 0.999 | locus YEL061C, strain CIN8, active compounds read low 0.994 | locus YER002W, strain NOP16, active compounds read low 0.998 | locus YER015W, strain faa2, active compounds read low 0.99 | locus YER016W, strain bim1, active compounds read low 0.988 | locus YER110C, active compounds read low 0.96 | locus YER111C, strain swi4, active compounds read low 1 | locus YER155C, strain BEM2 (second series), active compounds read low 1.01 | locus YER155C, strain BEM2, active compounds read low 1 | locus YER167W, strain BCK2, active compounds read low 0.997 | locus YFR010W, strain ubp6, active compounds read low 0.981 | locus YGL078C, strain dbp3, active compounds read low 0.982 | locus YGL086W, strain mad1, active compounds read low 0.995 | locus YGL167C, strain pmr1, active compounds read low 0.998 | locus YGL173C, strain kem1, active compounds read low 1 | locus YGL227W, strain vid30, active compounds read low 0.996 | locus YGL240W, strain doc1, active compounds read low 1.02 | locus YGL248W, strain PDE1, active compounds read low 1.01 | locus YGL253W, strain hxk2, active compounds read low 0.974 | locus YGR135W, strain pre9, active compounds read low 0.974 | locus YGR252W, strain gcn5, active compounds read low 0.996 | locus YHR013C, strain ard1, active compounds read low 0.994 | locus YHR027C, strain rpn1, active compounds read low 1.01 | locus YHR030C, strain SLT2, active compounds read low 0.988 and 0.999 | locus YHR079C, strain IRE1 (second series), active compounds read low 0.965 | locus YHR079C, strain IRE1, active compounds read low 1.02 | locus YHR094C, strain hxt1, active compounds read low 0.985 | locus YHR129C, strain ARP1, active compounds read low 0.991 | locus YHR142W, strain chs7, active compounds read low 0.975 | locus YHR200W, strain rpn10, active compounds read low 0.96 | locus YIL066C, strain RNR3, active compounds read low 1 | locus YIL073C, strain SPO22, active compounds read low 0.922 | locus YIL125W, strain kgd1, active compounds read low 0.985 | locus YIR030C, strain dcg1, active compounds read low 0.973 | locus YJL092W, strain hpr5, active compounds read low 0.984 | locus YJL095W, strain BCK1 (second series), active compounds read low 0.993 | locus YJL095W, strain BCK1, active compounds read low 1.03 and 0.992 | locus YJL115W, strain asf1, active compounds read low 0.984 | locus YJL129C, strain trk1, active compounds read low 1.02 | locus YJL134W, strain LCB3, active compounds read low 0.99 | locus YJL154C, strain vps35, active compounds read low 0.975 | locus YJL164C, strain tpk1, active compounds read low 0.965 | locus YJL166W, strain qcr8, active compounds read low 1.02 | locus YJL168C, strain set2, active compounds read low 0.979 | locus YJL187C, strain SWE1 (second series), active compounds read low 1.01 | locus YJL187C, strain SWE1, active compounds read low 0.986 | locus YJR043C, strain POL32, active compounds read low 0.997 | locus YJR066W, strain TOR1, active compounds read low 0.966
